Where “and” joins values, the source holds several entries; their conditions need not be identical. Identical values can stand only once. Results filed as inconclusive are left out. Where a call stands in place of a potency, no number is given. Some compounds were tested as several samples or in several runs, with calls that do not always agree. Calls of active or inactive are those of the source. Unless noted, calls come from the whole dose curve.
Columns and labels:
[1] = Nuclear factor erythroid 2-related factor 2/antioxidant responsive element (Nrf2/ARE) small molecule agonists: qHTS cell viability counter screen in human keratinocytes (AID 1919968; active = well fitted curve in the direction sought with a large enough effect in the repeat runs; an effect the other way counts as inactive or inconclusive; note: nearly all actives have a fitted effect of over 55% in size; note: potency is the fitted concentration of half-maximal effect)
Method in brief: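 HaCaT ARE reporter line, 1,500 cells/well; 5 h settle, 37 C/5% CO2; cpd in DMSO pinned; 23 h exposure; CellTiter-Fluor, 1 h; fluorescence.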

[2] = Nuclear factor erythroid 2-related factor 2/antioxidant responsive element (Nrf2/ARE) small molecule agonists: luciferase reporter gene qHTS assay in human keratinocytes (AID 1919969); note: nearly all actives have a fitted effect of over 35% in size; note: potency is the fitted concentration of half-maximal effect
[3] = target: Gonadotropin-releasing hormone receptor (Homo sapiens) (UniProt P30968); test: Human gonadotropin-releasing hormone receptor (GnRHR) small molecule agonists, calcium flux assay in GnRHR-HEK293 cells (AID 1920063); note: nearly all actives have a fitted effect of over 35% in size
Method in brief: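 GnRHR-HEK293, 1500 cells/well, 18 h 37 C/5% CO2; Ca dye 1 h 37 C; cpd pinned (DMSO), agonist mode; kinetic FL 480/540, 3 min, 1 s reads; 15 conc, n=3.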

[4] = target: KiSS-1 receptor (Homo sapiens) (UniProt Q969F8); test: Human kisspeptin (KISS1R) small molecule agonists, calcium flux assay in KISS1R-HEK293 cells (AID 1920064; active = well fitted curve in the direction sought with a large enough effect in the repeat runs; an effect the other way counts as inactive or inconclusive)
Method in brief: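 Stable human KISS1R HEK293 line; 18 h plating, 37 C/5% CO2; calcium dye 1 h 37 C; compound pin transfer; kinetic fluorescence Ex/Em 480/540, 3 min.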

[5] = G protein-coupled receptor (GPCR) small molecule agonists, calcium flux assay: HEK293 wild type cell line counter screen (AID 1920065)
Method in brief: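 Kinetic fluorescence at Ex/Em 480/540, recorded every second over 3 min, served as the read-out after compound addition. Each compound was tested at 15 concentrations in triplicate on cells pre-loaded with calcium dye for 1 h.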

[6] = p53 small molecule agonists, cell-based qHTS assay with human liver microsomes: qHTS cell viability counter screen (AID 1963579); note: nearly all actives have a fitted effect of over 45% in size
Method in brief: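 In this multiplexed counter screen, the reporter plates were subsequently treated with CellTiter-Glo so that cell viability, reflected by luminescence, could be recorded for p53RE-bla cells dosed 16 h with compounds under microsomal activation (HLM and NADPH).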

[7] = p53 small molecule agonists, cell-based qHTS assay with rat liver microsomes: qHTS cell viability counter screen (AID 1963580); note: nearly all actives have a fitted effect of over 45% in size
Method in brief: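 p53RE-bla HCT-116 cells were exposed 16 h at 37 C to compounds with rat liver microsomes (0.5 mg/mL) and NADPH (0.5 mg/mL). Viability was measured in the same wells as ATP content by CellTiter-Glo luminescence.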

[8] = p53 small molecule agonists, cell-based qHTS assay: qHTS cell viability counter screen (AID 1963581); note: nearly all actives have a fitted effect of over 45% in size
Method in brief: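 HCT-116 p53RE-bla cells, 4,000/well, plated 5 h before compound pin transfer; 16 h at 37 C; bla substrate 2 h RT; then CellTiter-Glo, 30 min RT, luminescence.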

[9] = cAMP Responsive Elements (CRE) small molecule agonists, cell-based qHTS assay (AID 1963590)
Method in brief: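 HEK 293T CRE-bla, 2,000 cells/well, 18 h preincubation 37 C/5% CO2; cpds (DMSO) pinned, 3 h; LiveBLAzer B/G FRET substrate, 2 h RT.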

[10] = cAMP Responsive Elements (CRE) small molecule antagonists, cell-based qHTS assay (AID 1963591; active = well fitted inhibition curve with a large enough effect in the signal ratio in the repeat runs, not every such curve was filed as active; the % refers to the signal ratio)
Method in brief: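 Beta-lactamase reporter read by FRET substrate (LiveBLAzer B/G) after 2 h at room temperature. CRE-bla HEK293T cells had received compound plus 0.25 uM (final) NKH477 for 3 h at 37 °C.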

[11] = target: Beta-2 adrenergic receptor (Homo sapiens) (UniProt P07550); test: Adrenergic beta2 receptor (ADRB2) small molecule antagonists, cell-based qHTS assay (AID 1963592); note: series mostly up to about 92 µM; nearly all actives have a fitted effect of over 50% in size
Method in brief: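 Cells (CHO, stable ADRB2 overexpression) incubated 18-20hr at 37C; compounds added from DMSO; agonist mix (1nM isoproterenol, 100uM IBMX, 25uM Ro-20-1724) added; 0.5hr RT; d2-cAMP and anti-cAMP-cryptate added; 1hr RT; 665/615 nm read.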

[12] = target: Beta-2 adrenergic receptor (Homo sapiens) (UniProt P07550); test: Adrenergic beta2 receptor (ADRB2) small molecule agonists, cell-based qHTS assay (AID 1963593);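 note: CHO cells stably overexpressing human ADRB2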
Method in brief: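 CHO cells stably over-expressing ADRB2 were plated overnight at 37C, then dosed with compounds plus a stimulation mix containing 100uM IBMX and 25uM Ro-20-1724 for 0.5hr at room temperature. cAMP was measured by HTRF competition, 1hr.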

[13] = target: D(2) dopamine receptor (Homo sapiens) (UniProt P14416); test: Dopamine D2 receptor (DRD2) small molecule agonists, cell-based qHTS assay (AID 1963594); note: nearly all actives have a fitted effect of over 35% in size
Method in brief: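 HEK293 cells stably expressing human DRD2, pre-treated with PDE inhibitor Ro20-1724 (0.1 mM final) and compound 10 min at room temperature, then stimulated with NKH477 (200nM […]) for 30 min. cAMP read by HTRF (665/620 nm).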

[14] = target: D(2) dopamine receptor (Homo sapiens) (UniProt P14416); test: Dopamine D2 receptor (DRD2) small molecule antagonists, cell-based qHTS assay (AID 1963595; active = well fitted inhibition curve with a large enough effect in the signal ratio in the repeat runs, with a control signal flat; the % refers to the signal ratio)
Method in brief: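 HTRF cAMP read-out at 665 and 620 nm emission (340 nm excitation). Antagonist mode: compounds were tested against 12 nM quinpirole in DRD2-HEK293 cells, with 200 nM NKH477 raising cAMP and 0.1 mM Ro20-1724 blocking its breakdown.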

[15] = target: 5-hydroxytryptamine receptor 2A (Homo sapiens) (UniProt P28223); test: 5-hydroxytryptamine receptor 2A (HTR2A) small molecule antagonists, cell-based qHTS assay (AID 1963586); note: nearly all actives have a fitted effect of over 45% in size
Method in brief: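 Antagonist-mode intracellular calcium assay: DOI (4 nM) added after 5 min compound pre-incubation at room temperature to dye-loaded HTR2A-CHO cells. Fluorescence followed for 3 min, sampled every second.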

[16] = target: 5-hydroxytryptamine receptor 2A (Homo sapiens) (UniProt P28223); test: 5-hydroxytryptamine receptor 2A (HTR2A) small molecule agonists, cell-based qHTS assay (AID 1963587); note: nearly all actives have a fitted effect of over 30% in size
Method in brief: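 CHO cells stably expressing human HTR2A, plated 18 h, loaded with calcium dye 1 h at 37 C. Agonist mode: compounds added and intracellular calcium fluorescence recorded kinetically for 2 min at 1 sec intervals.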

[17] = target: Muscarinic acetylcholine receptor M1 (Homo sapiens) (UniProt P11229); test: Cholinergic receptor muscarinic 1 (CHRM1) small molecule antagonists, cell-based qHTS assay (AID 1963588); note: nearly all actives have a fitted effect of over 40% in size
Method in brief: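 CHRM1-CHO calcium-flux assay, antagonist mode. Cells were seeded 18 h, dye-loaded 1 h at 37 C and given compound for 5 min at RT, then acetylcholine was added at 50nM. FDSS fluorescence was read 3 min; 15 concentrations, three runs.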

[18] = target: Muscarinic acetylcholine receptor M1 (Homo sapiens) (UniProt P11229); test: Cholinergic receptor muscarinic 1 (CHRM1) small molecule agonists, cell-based qHTS assay (AID 1963589); note: nearly all actives have a fitted effect of over 35% in size
Method in brief: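 Human M1 in stable CHO line; 18 h plating, 1 h dye load 37 C; cpd added (agonist mode); Ca2+ fluorescence kinetic read, 1 s intervals; 15 conc, 3 runs.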

[19] = p53 small molecule agonists, cell-based qHTS assay (AID 1963582; active = well fitted activation curve with a large enough effect in the signal ratio in the repeat runs, not every such curve was filed as active; the % refers to the signal ratio)
Method in brief: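 Reporter line: p53RE-bla. Pre-incubation 5 h, 37 C, 5% CO2; compound (DMSO, pin tool) 16 h, 37 C; B/G FRET substrate 2 h RT; fluorescence intensity read.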

KiSS-1 receptor (Homo sapiens), sequence (Q969F8 whole entry, looked up): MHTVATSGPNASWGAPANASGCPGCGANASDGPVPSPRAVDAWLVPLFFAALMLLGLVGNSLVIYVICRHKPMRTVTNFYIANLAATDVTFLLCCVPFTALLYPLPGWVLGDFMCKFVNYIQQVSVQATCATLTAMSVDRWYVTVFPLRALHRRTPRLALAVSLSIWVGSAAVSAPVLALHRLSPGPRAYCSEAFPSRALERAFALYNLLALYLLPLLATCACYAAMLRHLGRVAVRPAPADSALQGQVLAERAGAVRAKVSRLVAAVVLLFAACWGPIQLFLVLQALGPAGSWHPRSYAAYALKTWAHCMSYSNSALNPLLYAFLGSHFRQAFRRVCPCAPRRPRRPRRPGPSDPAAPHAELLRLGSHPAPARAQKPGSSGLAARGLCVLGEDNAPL
Beta-2 adrenergic receptor (Homo sapiens), sequence (P07550 whole entry, looked up): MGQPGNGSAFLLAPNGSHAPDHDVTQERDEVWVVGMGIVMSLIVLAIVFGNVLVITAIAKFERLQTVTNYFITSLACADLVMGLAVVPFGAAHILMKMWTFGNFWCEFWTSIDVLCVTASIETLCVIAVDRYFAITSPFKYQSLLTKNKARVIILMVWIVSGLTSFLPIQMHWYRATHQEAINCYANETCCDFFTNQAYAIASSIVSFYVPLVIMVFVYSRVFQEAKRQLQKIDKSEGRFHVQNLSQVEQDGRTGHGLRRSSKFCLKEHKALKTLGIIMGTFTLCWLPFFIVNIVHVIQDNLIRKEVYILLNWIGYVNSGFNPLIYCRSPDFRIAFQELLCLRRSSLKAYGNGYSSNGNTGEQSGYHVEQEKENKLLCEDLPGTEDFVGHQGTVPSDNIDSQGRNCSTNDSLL
Gonadotropin-releasing hormone receptor (Homo sapiens), sequence (P30968 whole entry, looked up): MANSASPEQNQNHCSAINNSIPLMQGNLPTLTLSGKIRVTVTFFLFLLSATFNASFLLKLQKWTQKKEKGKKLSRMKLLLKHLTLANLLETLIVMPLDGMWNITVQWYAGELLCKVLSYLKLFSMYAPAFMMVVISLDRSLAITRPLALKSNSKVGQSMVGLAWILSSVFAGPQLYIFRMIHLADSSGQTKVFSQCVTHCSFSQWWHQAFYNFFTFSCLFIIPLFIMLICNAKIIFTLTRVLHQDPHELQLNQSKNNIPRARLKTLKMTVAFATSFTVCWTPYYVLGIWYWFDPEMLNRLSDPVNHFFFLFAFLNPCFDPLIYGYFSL
Muscarinic acetylcholine receptor M1 (Homo sapiens), sequence (P11229 whole entry, looked up): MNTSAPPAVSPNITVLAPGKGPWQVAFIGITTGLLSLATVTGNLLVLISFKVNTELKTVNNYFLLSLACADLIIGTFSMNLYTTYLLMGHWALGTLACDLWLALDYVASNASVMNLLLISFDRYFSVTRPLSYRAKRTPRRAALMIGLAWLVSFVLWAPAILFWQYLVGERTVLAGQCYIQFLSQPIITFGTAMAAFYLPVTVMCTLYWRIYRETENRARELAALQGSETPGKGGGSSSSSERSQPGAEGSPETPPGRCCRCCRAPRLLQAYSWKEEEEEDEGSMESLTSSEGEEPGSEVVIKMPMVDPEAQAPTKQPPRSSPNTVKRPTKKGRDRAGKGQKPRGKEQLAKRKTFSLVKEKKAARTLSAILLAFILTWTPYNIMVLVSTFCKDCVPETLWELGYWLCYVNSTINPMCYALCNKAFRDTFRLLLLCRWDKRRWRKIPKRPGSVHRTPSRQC
D(2) dopamine receptor (Homo sapiens), sequence (P14416 whole entry, looked up): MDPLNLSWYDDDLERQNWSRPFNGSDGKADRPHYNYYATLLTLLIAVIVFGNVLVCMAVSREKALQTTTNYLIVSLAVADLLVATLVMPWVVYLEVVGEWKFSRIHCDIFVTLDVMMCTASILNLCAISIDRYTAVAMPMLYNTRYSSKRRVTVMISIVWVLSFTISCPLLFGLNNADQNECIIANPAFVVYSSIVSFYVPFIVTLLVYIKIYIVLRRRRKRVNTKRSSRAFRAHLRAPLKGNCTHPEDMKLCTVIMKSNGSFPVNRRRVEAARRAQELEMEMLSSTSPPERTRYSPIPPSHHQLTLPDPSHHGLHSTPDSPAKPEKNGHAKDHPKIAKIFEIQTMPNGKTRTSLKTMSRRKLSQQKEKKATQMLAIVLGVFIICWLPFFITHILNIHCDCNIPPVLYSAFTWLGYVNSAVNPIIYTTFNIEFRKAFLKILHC
5-hydroxytryptamine receptor 2A (Homo sapiens), sequence (P28223 whole entry, looked up): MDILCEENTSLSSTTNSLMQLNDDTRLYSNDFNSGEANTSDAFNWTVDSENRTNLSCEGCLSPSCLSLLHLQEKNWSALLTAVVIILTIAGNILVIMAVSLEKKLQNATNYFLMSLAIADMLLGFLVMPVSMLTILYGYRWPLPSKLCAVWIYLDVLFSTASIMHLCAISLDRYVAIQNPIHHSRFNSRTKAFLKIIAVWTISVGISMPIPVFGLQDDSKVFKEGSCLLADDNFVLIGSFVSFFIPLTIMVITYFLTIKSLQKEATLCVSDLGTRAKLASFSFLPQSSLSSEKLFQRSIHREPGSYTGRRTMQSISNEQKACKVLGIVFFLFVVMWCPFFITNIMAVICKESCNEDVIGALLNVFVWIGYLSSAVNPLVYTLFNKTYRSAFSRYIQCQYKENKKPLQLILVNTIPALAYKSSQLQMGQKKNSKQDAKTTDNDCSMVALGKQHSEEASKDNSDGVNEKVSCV

Compound | Potency [1] | Potency [2] | Potency [3] | Potency [4] | Potency [5] | Potency [6] | Potency [7] | Potency [8] | Potency [9] | Potency [10] | Potency [11] | Potency [12] | Potency [13] | Potency [14] | Potency [15] | Potency [16] | Potency [17] | Potency [18] | Potency [19]
Cc1ccc(S(=O)(=O)NC(=O)NN2CCCCCC2)cc1 | inactive | inactive | inactive | inactive | inactive | inactive | inactive | inactive | inactive | inactive | inactive | inactive | inactive | inactive | – | – | – | – | –
F[B-](F)(F)F | inactive and 31.1 µM (active) | inactive | inactive | inactive | inactive | inactive | inactive | inactive | inactive | inactive | inactive | inactive | inactive | inactive | inactive | inactive | inactive | inactive | –
CC(=O)OCC(COC(C)=O)OC(C)=O | inactive | inactive | inactive | inactive | inactive | inactive | inactive | inactive | inactive | inactive | inactive | inactive | inactive | inactive | – | – | – | – | –
CCCC(=O)O | inactive | inactive | inactive | inactive | inactive | inactive | inactive | inactive | inactive | inactive | inactive | inactive | inactive | inactive | inactive | inactive | inactive | inactive | –
CCCCCCC(C)(C)S | inactive | inactive | inactive | inactive | inactive | inactive | inactive | inactive | inactive | inactive | inactive | inactive | inactive | inactive | inactive | inactive | inactive | inactive | –
CCCCC(C=O)CC (stereo unspecified) | inactive | inactive | inactive | inactive | inactive | inactive | inactive | inactive | – | inactive | – | inactive | inactive | inactive | inactive | – | inactive | – | –
O=C(O)CCCC[C@@H]1SC[C@@H]2NC(=O)N[C@@H]21 | inactive | inactive | inactive | inactive | inactive | inactive | inactive | inactive | – | inactive | inactive | – | inactive | inactive | inactive | inactive | inactive | inactive | –
COc1cc(O)c(C(=O)c2ccccc2)cc1S(=O)(=O)O | inactive | inactive | inactive | inactive | inactive | inactive | inactive | inactive | inactive | inactive | inactive | inactive | inactive | – | inactive | – | inactive | inactive | –
O=c1oc(=O)c2cc3c(=O)oc(=O)c3cc12 | inactive | inactive | inactive | inactive | inactive | inactive | inactive | inactive | inactive | inactive | inactive | – | inactive | inactive | inactive | inactive | inactive | inactive | –
CCCCCCCCCCCCCCCCO | inactive | inactive | inactive | inactive | inactive | inactive | inactive | inactive | inactive | inactive | inactive | inactive | inactive | inactive | inactive | inactive | inactive | inactive | –
CCO[Si](CCC#N)(OCC)OCC | inactive | inactive | inactive | inactive | inactive | inactive | inactive | inactive | inactive | inactive | inactive | – | inactive | inactive | inactive | inactive | inactive | inactive | –
CC(=O)/C=C/C1=C(C)CCCC1(C)C | inactive | inactive | inactive | inactive | inactive | inactive | inactive | inactive | – | inactive | inactive | inactive | inactive | inactive | inactive | – | inactive | inactive | –
CC1=CCC2CC1C2(C)C (stereo unspecified) | inactive | inactive | inactive | inactive | inactive | inactive | inactive | inactive | – | inactive | inactive | – | inactive | inactive | inactive | inactive | inactive | inactive | –
OCc1cccnc1 | inactive | inactive | inactive | inactive | inactive | inactive | inactive | inactive | inactive | inactive | inactive | inactive | inactive | inactive | inactive | inactive | inactive | inactive | –
CC1(C)OC[C@@H]2O[C@@]3(C(=O)O)OC(C)(C)O[C@H]3[C@@H]2O1 | inactive | inactive | inactive | inactive | inactive | inactive | inactive | inactive | inactive | inactive | inactive | inactive | inactive | inactive | inactive | – | inactive | inactive | –
Cc1c(N(C)C)c(=O)n(-c2ccccc2)n1C | inactive | 69.8 µM (active) and inactive | inactive | inactive | inactive | inactive | inactive | inactive | inactive | – | inactive | inactive | inactive | inactive | inactive | – | inactive | inactive | –
Cc1ccc(C)c(OCCCC(C)(C)C(=O)O)c1 | inactive | inactive | inactive | inactive | inactive | inactive | inactive | inactive | – | inactive | inactive | inactive | inactive | inactive | – | – | – | – | –
CNC(=O)Oc1ccc2c(c1)[C@]1(C)CCN(C)[C@@H]1N2C | inactive | inactive | inactive | inactive | inactive | inactive | inactive | inactive | inactive | inactive | inactive | inactive | inactive | inactive | – | – | – | – | inactive

From PubChem BioAssay (Tox21)
